# According to the supplement of paper PMC8728848:
# The sample as a whole holds a higher share of the strongest signals than the screen did.
# B1: BT3172pd (Bacteroides thetaiotaomicron) (protein)
# chain: MLPLRAEHYYYKQISLKEGLPSNVRCILRDEQGFIWIGTKAGLGKFDGHQLKRYKHQANDPHSLLHNLIYQIAEDKQHNIWILTEKGIARYQQQSNNFTFPTDEEGNYITAYSFCLVPDGILFGGKDRIYKYSYKDSSLRLLQYFNANSFKITALSVWDSKTLLCCSRWTGLYLVDLQTGEHRRPPFDCGPEITSMITDSKNRIWIAPYSGGLRCYSRDGKLSASYTTHNSSLSNDIVLSLAEREEQLWIGTDGGGINILHPETGEISQLEYIPGRENYSLPANSILCLHNDYNNNVWAGSTCNGLISIREVSMKTYTDVVPGNDRGLSNGTVRSLYRQSPDSIWIGTDGGGINLFSPHTEKFTHYSSTWGDKVAFISGFTPGKLLISLFSKGVFVFNPATGEKQPFTIIDKETTTRLCNRGKSVNLYQNTPNTVLFLGDHIYQYHLKEKKFSTITEEEGKDIVGTLVPFDHQENLTYINDIKHIYELDDQTSRLKTVFECYTDTVISSVSHDEQGHFWIGSNFGLIHYDPVLKSRTLVPTNLFTEINMVLCDQKGKVWIGVDNMLFAYFIKEQKFVLFGESNGAIQNEYLPNARLVNEQGDAYIGGVKGMLRIDGQLLLNTSEMPELQLLDITINGESANHEWYNHPAKISVPWNSNISIRIMSREEDIFRQKIYRYQIEGLNNEYTESYNPELVIRSLLPGSYRIMASCTAKDGSWIPDQQVLELTVLPPWYRTHHHHHH
# Assays:
# Experiment in all cases: glycan array binding signal (z-score within array); higher = stronger binding
# Settings in all cases: glycan notation: IUPAC condensed, linker removed
# [1] = molecular target: GalNAc3S(b1-4)[Fuc(a1-3)]GlcNAc
# Procedure, shortened: (§1)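 Negative Z-scores can be read as non-binding. The Z-score is calculated within each array and then averaged across arrays of one protein sequence at different concentrations or buffers and across linkers. Arrays, 3228 in all, were curated from the Consortium for Functional Glycomics database and kept only where the protein sequence was available.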
# [2] = molecular target: Glc(a1-6)Glc(a1-6)Glc(a1-6)Glc
# Procedure, shortened: as §1
# [3] = molecular target: GlcA3S(b1-3)Gal(b1-4)GlcNAc(b1-2)Man
# Procedure, shortened: as §1
# [4] = molecular target: GlcNAc(a1-4)Gal(b1-4)GlcNAc(b1-3)Gal(b1-4)GlcNAc
# Procedure, shortened: as §1
# [5] = molecular target: GlcNAc(b1-2)[GlcNAc(b1-6)]Man(a1-6)[GlcNAc(b1-4)][GlcNAc(b1-2)Man(a1-3)]Man(b1-4)GlcNAc(b1-4)GlcNAc
# Procedure, shortened: as §1
# [6] = molecular target: GlcNAc(b1-3)Gal(b1-4)GlcNAc(b1-3)Gal(b1-4)GlcNAc(b1-2)[GlcNAc(b1-3)Gal(b1-4)GlcNAc(b1-3)Gal(b1-4)GlcNAc(b1-6)]Man(a1-6)[GlcNAc(b1-3)Gal(b1-4)GlcNAc(b1-3)Gal(b1-4)GlcNAc(b1-2)Man(a1-3)]Man(b1-4)GlcNAc(b1-4)[Fuc(a1-6)]GlcNAc
# Procedure, shortened: as §1
# GlcNAc(b1-3)GalNAc = molecular target: GlcNAc(b1-3)GalNAc
# Procedure, shortened: as §1
# Man(a1-3)[Man(a1-6)]Man = molecular target: Man(a1-3)[Man(a1-6)]Man
# Procedure, shortened: as §1
# [7] = molecular target: Man(a1-3)[Man(a1-6)]Man(b1-4)GlcNAc(b1-4)GlcNAc
# Procedure, shortened: as §1
# [8] = molecular target: Neu5Ac(a2-3)Gal(b1-3)[Fuc(a1-4)]GlcNAc
# Procedure, shortened: as §1
# [9] = molecular target: Neu5Ac(a2-3)Gal(b1-3)[GlcNAc(b1-6)]GalNAc
# Procedure, shortened: as §1
# Neu5Ac(a2-3)Gal(b1-4)Glc = molecular target: Neu5Ac(a2-3)Gal(b1-4)Glc
# Procedure, shortened: as §1
# [10] = molecular target: Neu5Ac(a2-3)Gal(b1-4)GlcNAc(b1-2)[Neu5Ac(a2-3)Gal(b1-4)GlcNAc(b1-4)]Man(a1-3)[GlcNAc(b1-4)][Neu5Ac(a2-3)Gal(b1-4)GlcNAc(b1-2)[Neu5Ac(a2-3)Gal(b1-4)GlcNAc(b1-6)]Man(a1-6)]Man(b1-4)GlcNAc(b1-4)GlcNAc
# Procedure, shortened: as §1
# [11] = molecular target: Neu5Ac(a2-3)Gal(b1-4)GlcNAc(b1-3)GalNAc
# Procedure, shortened: as §1
# [12] = molecular target: Neu5Ac(a2-3)Gal(b1-4)GlcNAc(b1-6)[Gal(b1-3)]GalNAc
# Procedure, shortened: as §1
# [13] = molecular target: Neu5Ac(a2-3)Gal(b1-4)GlcNAc6S
# Procedure, shortened: as §1
# [14] = molecular target: Neu5Ac(a2-3)Gal(b1-4)[Fuc(a1-3)]GlcNAc(b1-2)Man
# Procedure, shortened: as §1
# [15] = molecular target: Neu5Ac(a2-3)Gal6S(b1-4)GlcNAc
# Procedure, shortened: as §1
# Neu5Ac(a2-6)Gal = molecular target: Neu5Ac(a2-6)Gal
# Procedure, shortened: as §1
# [16] = molecular target: Neu5Ac(a2-6)Gal(b1-4)GlcNAc(b1-2)Man(a1-6)[Gal(b1-4)GlcNAc(b1-2)Man(a1-3)]Man(b1-4)GlcNAc(b1-4)GlcNAc
# Procedure, shortened: as §1
# [17] = molecular target: Neu5Ac(a2-6)Gal(b1-4)GlcNAc(b1-3)Gal(b1-4)GlcNAc(b1-2)Man(a1-3)[Neu5Ac(a2-6)Gal(b1-4)GlcNAc(b1-3)Gal(b1-4)GlcNAc(b1-2)Man(a1-6)]GalNAc
# Procedure, shortened: as §1
# [18] = molecular target: Neu5Ac(a2-6)Gal(b1-4)GlcNAc(b1-3)Gal(b1-4)GlcNAc(b1-6)[Gal(b1-3)]GalNAc
# Procedure, shortened: as §1
# [19] = molecular target: Neu5Ac(a2-6)Gal(b1-4)GlcNAc(b1-3)[Neu5Ac(a2-6)Gal(b1-4)GlcNAc(b1-6)]GalNAc
# Procedure, shortened: as §1
# [20] = molecular target: Neu5Ac(a2-6)Gal(b1-4)GlcNAc(b1-6)GalNAc
# Procedure, shortened: as §1
# [21] = molecular target: Neu5Ac(a2-8)Neu5Ac(a2-3)Gal(b1-4)GlcNAc
# Procedure, shortened: as §1
# [22] = molecular target: Neu5Ac(b2-6)Gal(b1-4)GlcNAc
# Procedure, shortened: as §1
# Neu5Ac(b2-6)GalNAc = molecular target: Neu5Ac(b2-6)GalNAc
# Procedure, shortened: as §1
binder,measurement,setting,value
B1,glycan array binding signal (z-score),[1],6.05
same,glycan array binding signal (z-score),[2],0.665
same,glycan array binding signal (z-score),[3],-0.286
same,glycan array binding signal (z-score),[4],-0.207
same,glycan array binding signal (z-score),[5],-0.604
same,glycan array binding signal (z-score),[6],-0.268
same,glycan array binding signal (z-score),GlcNAc(b1-3)GalNAc,3.09
same,glycan array binding signal (z-score),Man(a1-3)[Man(a1-6)]Man,-0.387
same,glycan array binding signal (z-score),[7],0.075
same,glycan array binding signal (z-score),[8],-0.042
same,glycan array binding signal (z-score),[9],-0.406
same,glycan array binding signal (z-score),Neu5Ac(a2-3)Gal(b1-4)Glc,4.78
same,glycan array binding signal (z-score),[10],-0.441
same,glycan array binding signal (z-score),[11],0.355
same,glycan array binding signal (z-score),[12],-0.43
same,glycan array binding signal (z-score),[13],2.43
same,glycan array binding signal (z-score),[14],-0.094
same,glycan array binding signal (z-score),[15],0.228
same,glycan array binding signal (z-score),Neu5Ac(a2-6)Gal,4.96
same,glycan array binding signal (z-score),[16],0.765
same,glycan array binding signal (z-score),[17],-0.692
same,glycan array binding signal (z-score),[18],6.02
same,glycan array binding signal (z-score),[19],5.76
same,glycan array binding signal (z-score),[20],0.094
same,glycan array binding signal (z-score),[21],-0.788
same,glycan array binding signal (z-score),[22],-1.02
same,glycan array binding signal (z-score),Neu5Ac(b2-6)GalNAc,0.736
